{"source": "PubChem BioAssay AID540364", "about": "(The Scripps Research Institute Molecular Screening Center, 2011)", "note": "The whole screen tested about 360,000 compounds, of which about 2,000 (0.56%) were called active. What follows is part of a selection rich in actives, with near analogues and random picks from the rest. Unmarked numbers belong to inactive results.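 The calls were made as follows: active = activation above the average of all compounds screened plus 3 SD, cutoff fixed separately per campaign (cut at about 7.5% in these data); inactive = the rest.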"}
{"assay": "GAA850 frataxin promoter reporter upregulation – cell-based, luciferase luminescence, HEK293 lucGAA850, primary screen (AID 540364);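 also: 0% = DMSO wells and 100% = 10 µM SAHA wells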", "conditions": "HEK293 lucGAA850 FXN promoter luciferase reporter, 24 h; at 6 µM; active compounds read high; percent of 10 µM SAHA response"}
{"molecule": "CSc1ccccc1-c1nnc(-c2ccc(Cl)cc2)o1", "activation": "5.35%"}
{"molecule": "Cc1ccc(NC(=O)C(CC(=O)O)C2CCCO2)c(C)c1", "note": "(stereo unspecified)", "activation": "0.8%"}
{"molecule": "CC(C)c1ccc(S(=O)(=O)N2CCC3(CC2)OCCO3)cc1", "activation": "-0.76%"}
{"molecule": "COc1ccc(C(CNC(=O)c2cc3c(s2)CCCC3)N2CCOCC2)cc1", "note": "(stereo unspecified)", "activation": "1.32%"}
{"molecule": "O=C1[C@H]2[C@@H](c3ccc(C(F)(F)F)cc3)N[C@]3(CCCN(Cc4ccc(Cl)cc4)C3=O)[C@H]2C(=O)N1Cc1ccccc1", "activation": "-7.53%"}
{"molecule": "COc1cc(C#Cc2ccc3cc(CCCO)oc(=O)c3c2)cc(OC)c1", "activation": "7.61% (active)"}
{"molecule": "Cc1cccc(N2C(=O)N3[C@H](c4ccc(F)cc4)[C@@H]4C(=O)N(C5CCCCC5)C(=O)[C@@H]4[C@]3(Cc3ccccc3)C2=O)c1", "activation": "5.49%"}
{"molecule": "CCCCn1c(SCC(=O)NCCc2ccc(OC)c(OC)c2)nc2c1c(=O)n(C)c(=O)n2C", "activation": "7.97% (active)"}
{"molecule": "O=C1CCN(C(=O)Nc2ccccc2)N1", "activation": "-0.46%"}
{"molecule": "COc1cc(/C=C2\\Oc3ccc(C#Cc4ccc(O)cc4)cc3C2=O)cc(OC)c1", "activation": "-0.08%"}
{"molecule": "CCCc1c(C(=O)O)cnn1-c1ccc(Cl)cc1", "activation": "-0.1%"}
{"molecule": "CC(Oc1ccccc1)C(=O)NN1Cc2ccccc2C1=N", "note": "(stereo unspecified)", "activation": "2.03%"}
{"molecule": "Cc1ccc(OCC(=O)Nc2ccc(-c3nnc(-c4ccco4)o3)cc2)cc1", "activation": "9.76% (active)"}
{"molecule": "Cc1cccc(C(=O)Nc2ccccc2C(=O)NCc2cccnc2)c1", "activation": "0.13%"}
{"molecule": "COc1cccc(CNc2nc(NCc3cccs3)nc3ccsc23)c1", "activation": "-1.3%"}
{"molecule": "COc1ccccc1C1=CC(=O)CCC1", "activation": "-2.28%"}
{"molecule": "Cc1cc(C(=O)N2CCN(c3ccccn3)CC2)c(C)o1", "activation": "1.36%"}
{"molecule": "COc1ccc(NC(=O)CSCc2ccc([N+](=O)[O-])cc2)cc1OC", "activation": "0.83%"}
{"molecule": "N#CCCCn1c(O)c(N=NC(=O)C(O)c2ccccc2)c2ccccc21", "note": "(stereo unspecified)", "activation": "1.76%"}
{"molecule": "c1ccc(-c2c[nH]c(-c3ccccc3)c2)cc1", "activation": "1.7%"}
{"molecule": "CCOc1ccccc1NS(=O)(=O)c1cc2c3c(c1)C(C)C(=O)N3CCC2", "note": "(stereo unspecified)", "activation": "3.36%"}
{"molecule": "Fc1c(F)c(C(F)(F)F)c(F)c(F)c1N1CCN(c2ccc3nnc(C(F)(F)F)n3n2)CC1", "activation": "-0.98%"}
{"molecule": "NC(c1csc(NC(=O)Nc2cccc(C(F)(F)F)c2)n1)C1CCCCC1", "note": "(stereo unspecified)", "activation": "0.57%"}
{"molecule": "CCCCCCCCCCCC(=O)O", "activation": "9.07% (active)"}
{"molecule": "CCc1c(N=O)c(-c2ccccc2)n(O)[n+]1[O-]", "activation": "3.14%"}
{"molecule": "CN(C)C(CNC(=O)c1cc(Br)c(Br)s1)c1ccco1", "note": "(stereo unspecified)", "activation": "0.51%"}
{"molecule": "CCn1c(NCCc2ccc(OC)c(OC)c2)nc2c1c(=O)n(C)c(=O)n2C", "activation": "-0.8%"}
{"molecule": "COc1ccc(NC(=S)SC)cc1OC", "activation": "0.31%"}
{"molecule": "Cc1cc(C(=O)NCCc2ccc(Cl)cc2)c(C)o1", "activation": "3.56%"}
{"molecule": "Cn1c(=O)cc(OCCCC(=O)N2CCN(c3ccccn3)CC2)c2ccccc21", "activation": "-3.01%"}
{"molecule": "Cc1cc(C)n2nc(SCC(N)=O)nc2n1", "activation": "0.08%"}
{"molecule": "c1ccc(-c2cc(-c3ccccc3)[nH]n2)cc1", "activation": "10.4% (active)"}
{"molecule": "CCOC(=O)[C@@H]1[C@H]2COc3ccc(Br)cc3[C@H]2N2C(=O)N(c3ccc(C)cc3)C(=O)[C@@]12C", "activation": "0.65%"}
{"molecule": "CCOc1ccc(N2C(=O)CC(N(CCc3ccc(OC)c(OC)c3)C(=S)Nc3ccccc3)C2=O)cc1", "note": "(stereo unspecified)", "activation": "8.9% (active)"}
{"molecule": "COc1cc(OC)cc(-c2c(-c3cccs3)c3cc(-c4ccc(OC)cc4F)ccc3n2C)c1", "activation": "0.9%"}
{"molecule": "CCC1(CC)Cc2ccccc2-c2nc(CCl)[nH]c(=O)c21", "activation": "8.24% (active)"}
{"molecule": "COc1cccc(-c2ccc(C#N)c(SCC(=O)NCCc3ccc(Cl)cc3)n2)c1", "activation": "1.81%"}
{"molecule": "Cc1ccccc1-n1c(C)cc(/C=N/NC(=O)c2ccc(CN3CCOCC3)cc2)c1C", "activation": "0.54%"}
{"molecule": "O=C(N/N=C/C=C/c1ccco1)c1cccs1", "activation": "11.9% (active)"}
{"molecule": "O=C(NCc1ccco1)c1ccc(Cn2c(=O)c3sccc3n(Cc3ccc(F)cc3)c2=O)cc1", "activation": "15.4% (active)"}
{"molecule": "CCCOP(=O)(c1ccc(N(C)C)cc1)C(O)c1cc(OC)c(OC)c(OC)c1", "note": "(stereo unspecified)", "activation": "0.98%"}
{"molecule": "Cc1ccc(C(=O)N/C(=C/c2cccs2)C(=O)NCC2CCCO2)cc1", "note": "(stereo unspecified)", "activation": "0.61%"}
{"molecule": "Cc1c(C(C)(C)O)[nH]c2ccc(C#N)cc12", "activation": "2.02%"}
{"molecule": "O=C(c1cc(-c2ccc(Cl)cc2)on1)N1CCN(c2ccccc2)CC1", "activation": "3.73%"}
{"molecule": "CC12C(=O)N(c3ccccc3)C(=O)C1C(c1ccccc1)N1CCCN12", "note": "(stereo unspecified)", "activation": "-0.94%"}
{"molecule": "COc1ccc(-c2csc(Nc3cccc(C)n3)n2)cc1OC", "activation": "0.8%"}
